Laboratory results reported in PubChem BioAssay AID463173 (ICCB-Longwood Screening Facility, Harvard Medical School, 2010).
Out of some 52,000 compounds screened, about 1,700 (3.3%) were called active. The list comes from a sample in which actives are over-represented; it also holds similar structures and randomly drawn compounds. Values without a mark were called inactive. Rule as the data show it: active = survival mostly below about 52% (no sharp cut-off); inactive = mostly above about 56%.

system: Wild type; test: growth inhibition of S. aureus wild type versus tarO mutant, primary screen, teichoic acid synthesis inhibitors, RN4220, OD600 (AID 463173); settings: S. aureus RN4220 wild type/DeltatarO growth, OD600, 18 h, active compounds read low, screened at 18.75 µg/mL (by protocol)

Structure (SMILES) | survival
CSc1ncc(C(=O)NCc2ccccc2)c(-c2ccccc2)n1 | 10% (active)
COc1ccc(C2C(=O)N(C3CCCCC3)CC(=O)N2CCc2ccc(C)cc2)cc1OC (stereo not given) | 82%
Cc1cc(C)c(Cn2c(C3CC(=O)N(c4ccc(F)cc4)C3)nc3ccccc32)c(C)c1 (stereo not given) | 86%
CCOC(=O)CSc1nnc(-c2ccc(OC)cc2)o1 | 72%
COc1ccc(CCC(=O)NC2CC(=O)N(c3ccccc3)C2)cc1 (stereo not given) | 131%
CC(C)N(C(=O)c1cc2c(Cl)nc3ccccc3c2s1)C1CCCCC1 | -1% (active)
CCOc1cc(C(=O)Nc2ccc(-c3nnc4n3CCCCC4)cc2)cc(OCC)c1OCC | 88%
CCOCCCn1c(SCC(=O)Nc2ccccc2OC)nc2c(oc3ccccc32)c1=O | 81%
Cc1ccccc1C(=O)Nc1sc2c(c1C(=O)N1CCC(C)CC1)CCC(C)C2 (stereo not given) | 0% (active)
COc1ccc(C2=C(C)C(=O)N(Cc3ccc(C(=O)NCc4ccc(C)cc4)cc3)S2(=O)=O)cc1 | 89%
CC(=O)N1N=C(N)SC1c1ccccc1 (stereo not given) | 104%
O=C(c1cc(-c2cccc(Cl)c2)on1)N1CCN(c2ccccc2)CC1 | 4% (active)
COc1ccc(NC(=O)C2=C(C)Nc3nc(SCc4ccc(Cl)cc4)nn3C2c2cccc(OC)c2OC)cc1 (stereo not given) | 60%
COc1ccc(-c2noc(CN(C(=O)Cc3ccc(C)cc3)C(C)C)n2)cc1 | 5% (active)
CCCN1CCN(CCCNC(=O)c2ccc3c(c2)sc2nc(-c4ccc(OCC)cc4)cn23)CC1 | 36%
CC(C)N(Cc1ccccc1)C(=O)CN1C(=O)CSc2ccc(S(=O)(=O)N3CCCC3)cc21 | 100%
COc1ccc2nc(SCC(O)c3cccc(Br)c3)[nH]c2c1 (stereo not given) | 84%
COc1cccc(NC(=O)N(Cc2cn(C)c3ccccc23)C2CCCCCC2)c1 | 0% (active)
O=C(c1noc2c1CCCCC2)N1CCN(c2ccc(Cl)cc2)CC1 | 73%
Cc1cc(Sc2ccc(Cl)cc2)nc2ccccc12 | 50%
CCCCNC(=O)CSC1=Nc2ccccc2C2=NC(CCC(=O)NCc3ccccc3OC)C(=O)N12 (stereo not given) | -2% (active)
COCCCNC(=O)c1ccc2nc(CCc3ccccc3)oc2c1 | 88%
CCOc1ccccc1NC(=O)NCCn1c(=O)oc2ccc(C)cc21 | 79%
CCc1ccccc1NC(=O)CSc1nnc(-c2ccccc2)c(-c2ccccc2)n1 | 69%

Structure (SMILES) | survival
O=C(Nc1ccc(N2CCN(CCOc3ccc(Cl)cc3)CC2)c(C(=O)O)c1)c1ccc(F)cc1 | -3% (active)
Nc1ncnc2sc3c(c12)CCCC3 | 109%
COc1cc(NC(=O)c2cc3c(=O)n(Cc4cccs4)ccc3nc2C)cc(OC)c1OC | -2% (active)
CC(=O)C1=C(c2ccc(Cl)c(Cl)c2)N(C(C)=O)n2c(nnc2-c2ccccc2)S1 | 83%
CCOc1ccccc1N1CC(c2nc3ccccc3n2CCCOc2ccccc2)CC1=O (stereo not given) | 58%
Cc1ccc(-c2nc3cccc(C)n3c2Nc2ccc3c(c2)OCO3)o1 | 22%
Cc1ccc(CCNC(=O)c2cc3c(=O)n(C)c4ccccc4c3n2C)cc1 | 80%
CCSc1nnc2n(-c3cccc(C)c3)c(=O)c3c4c(sc3n12)CCCC4 | 81%
Cc1ccc(OCC(=O)Nc2nnc(SCc3cc(=O)n4cccc(C)c4n3)s2)cc1 | 64%
CCNC(=O)c1cc2n(n1)CCCN(Cc1ccc(C)cc1)C2=O | 22%
COC(=O)c1c(NC(=O)COc2ccc(C)cc2Br)sc2c1CCCC2 | 44%
COc1ccc(OC)c(CCNC(=O)c2cc3cccc4c3n2CCS4)c1 | 71%
O=C(CSc1nc2nccnc2c(=O)n1CCc1c[nH]c2ccccc12)Nc1ccc(F)cc1 | 42%
COc1cccc(CNC(=O)c2ccc3nc(-c4ccccc4)c(-c4ccccc4)nc3c2)c1OC | 71%
CCN1CCN(C(C)C(=O)NC(c2ccccc2)c2ccccc2)CC1 (stereo not given) | 113%
CC1=C(C(=O)OCC2CCCCC2)C(c2ccc(Cl)cc2Cl)CC(=O)N1 (stereo not given) | 82%
CCCOc1ccc(Nc2cc(C)nc(C)n2)cc1 | 82%
CCn1ccc2c(OCC(=O)Nc3ccccc3C)cccc2c1=O | 0% (active)
O=C(c1cc(-c2ccccc2)on1)N1CCCCC1 | 113%
Cc1cccc(C)c1Nc1c(-c2ccsc2)nc2cccc(C)n12 | 32%
Cc1ccc(Cn2nnc3sc4c(c3c2=O)CCC(C)C4)cc1 (stereo not given) | 60%
Cc1cccc(OC(C)C(=O)Nc2nonc2-c2ccc(Br)cc2)c1C (stereo not given) | 94%
CC(C)C(c1nnnn1Cc1ccccc1)N1CCCc2ccccc21 (stereo not given) | 122%
COc1ccccc1-c1nc(SCC(=O)c2ccccc2)n[nH]1 | 77%

Structure (SMILES) | survival
COc1ccc(CNC(=O)C(CC(C)C)N2Cc3ccccc3C2=O)cc1 (stereo not given) | 134%
CCOc1ccc(NC(=O)Cn2cc(C(=O)c3ccc(C)c(C)c3)c(=O)c3cc(F)ccc32)cc1 | 89%
COc1cc(-c2noc(CSc3nc(-c4ccccc4)cc(=O)[nH]3)n2)cc(OC)c1OC | 59%
Cc1cn2c(=O)cc(COC(=O)c3cccc(NC(=O)c4ccccc4C)c3)nc2s1 | 71%
CS(=O)(=O)c1ccccc1-c1nnc(NC(=O)c2ccc3c(c2)OCCO3)o1 | -6% (active)
COc1ccc(NC(=O)Cn2c(=O)n(-c3ccccc3)c(=O)c3ccc(C(=O)NCc4ccc5c(c4)OCO5)cc32)cc1 | 154%
O=S(=O)(NCCSc1nnnn1-c1ccccc1)c1ccc(F)cc1 | 76%
CCCCCOc1ccc(/C=C/C(=O)Nc2sc(C)c(C)c2C(=O)OCC)cc1OC | 132%
Cc1nn(-c2nc(-c3ccc(F)cc3)cc(C(F)(F)F)n2)c(C)c1Br | -2% (active)
COc1ccc(N2CCN(S(=O)(=O)c3cc(Br)cc4c3N(C(=O)C3CC3)CC4)CC2)cc1 | 90%
CC(=O)Nc1ccc(NC(=O)c2ccc3c(c2)NC(=O)c2ccccc2S3)cc1 | 138%
O=C(Nc1cc(F)ccc1F)c1ccc(CN2CC(=O)N3CCCCC3C2=O)cc1 (stereo not given) | 76%
COc1cc2nc(SCC(=O)Nc3c(C)cc(C)cc3C)n3nc(CCn4c(C)nc5ccccc54)nc3c2cc1OC | 91%
COc1ccc(-c2nc3sc(CCNC(=O)C(=O)Nc4ccccc4C#N)c(C)n3n2)cc1 | 85%
Cc1ccc2oc(=O)n(Cc3ccccc3Cl)c2c1 | -2% (active)
CCOC(=O)C1CCN(c2nc(-c3ccc(Br)cc3)nc3ccccc23)CC1 | 75%
CCC(=O)N1CCc2cc(Br)cc(S(=O)(=O)N3CCN(c4ccccc4OC)CC3)c21 | 72%
Cc1cc(OCCn2c(CCNC(=O)C3CCCCC3)nc3ccccc32)ccc1Cl | 67%
CCCN(C(=O)Cc1nc(-c2ccc(OC)cc2)no1)c1ccccc1C | 87%
Cc1ccc2nc(SCc3nc(-c4ccc(Cl)cc4)no3)[nH]c2c1 | -4% (active)
Cc1cc(=O)n2nc(N(C)CC(=O)NCc3ccc(Cl)cc3)sc2n1 | 85%
CCc1nc2ccccc2n1CCCCOc1ccc(C)cc1 | 1% (active)
CCOC(=O)c1noc2ncnc(NCc3ccccc3OC)c12 | 72%
COc1ccccc1N1CCN(c2ncnc3c2cnn3-c2cc(Cl)ccc2C)CC1 | 136%

Structure (SMILES) | survival
Cc1ccc2nc3c(c(Nc4ccc(C)c(C)c4)c2c1)CCC3 | 39%
O=C1CC(c2ccc(Br)cc2)c2c(ccc3ccccc23)N1 (stereo not given) | 39%
COc1ccc(/C=C/c2nc(-c3ccccc3O)n(-c3ccccc3)n2)cc1OC | 8% (active)
COc1ccc(C)cc1NC(=O)CN1C(=O)CSc2ccc(S(=O)(=O)N3CCCC3)cc21 | 93%
Cc1ccc(S(=O)(=O)N2CCN(C(=O)CN3CCOCC3)C2C(C)C)cc1 (stereo not given) | 105%
CC(C)(C)c1ccc(S(=O)(=O)N2CCC(c3ccncc3)CC2)cc1 | 120%
COc1ccccc1C(=O)Nc1ccc(C(=O)OCc2cc(=O)n3ccsc3n2)cc1 | 72%
CCc1ccc(-n2c(SCc3ccccc3F)nc3[nH]ncc3c2=O)cc1 | 93%
Cc1ccc2cccc(NC(=O)c3cccc4c(Br)cccc34)c2n1 | 134%
O=C(NCCc1ccccc1)c1ccc2c(c1)CCN2S(=O)(=O)c1ccc(Cl)cc1 | 114%
CNC(=O)c1c(NC(=O)c2ccc(S(=O)(=O)N3CCCC(C)C3)cc2)sc2c1CCC2 (stereo not given) | 101%
Cc1ccc(C)c(N2CCN(C(c3ccccc3)c3nnc(-c4ccccc4F)o3)CC2)c1 (stereo not given) | 53%
Cc1nc2ccn(Cc3cccs3)c(=O)c2cc1C(=O)Nc1ccccc1 | 91%
Cc1ccc(C)c(NC(c2ccccc2)c2nnc(-c3ccccc3F)o2)c1 (stereo not given) | 5% (active)
COc1cc2ccccc2cc1C(=O)Nc1ccc2oc(-c3ccccc3)nc2c1 | 4% (active)
CCn1cc(S(=O)(=O)c2cc(C)cc(C)c2)c(=O)c2cc(F)c(N3CCCC3)cc21 | 129%
Cc1ccccc1CNC(=O)C(=O)NCC(c1ccco1)S(=O)(=O)c1ccccc1 (stereo not given) | 76%
CCOC(=O)c1nc(N2CCN(c3ccc(F)cc3)CC2)c2c(C)noc2n1 | 14% (active)
Cc1ccccc1CNC(=O)c1ccc(CSc2nc3cccnc3n2Cc2ccccc2)cc1 | 47%
Cc1cc(OCC(=O)Nc2ccc(C(=O)OC3CCCCC3)cc2)cc(C)c1Cl | 52%
COc1cc2ccccc2cc1C(=O)Nc1ccc2oc(-c3cccc(Cl)c3Cl)nc2c1 | 71%
COc1ccc(NC(=O)c2oc3ccccc3c2NC(=O)Cc2cccs2)cc1 | 90%
CCc1ccc(-c2nc3cc(NC(=O)c4cc5ccccc5cc4OC)ccc3o2)cc1 | 14% (active)
